Source: PubChem
TRHR enhancer: qHTS for Small Molecule Agonists and Allosteric Enhancers of Human TRH Receptor: Primary Screen for Enhancers; Thyrotropin-releasing hormone receptor (Homo sapiens), P34981; TRHR cells, fluo-8 calcium fluorescence, EC20 TRH enhancement; enhancement, % at 2 µM; 360,000 compounds, 0.66% hits; in the data active means enhancement above about 30%; further: 0% is about no effect
Target sequence (P34981 whole entry, looked up): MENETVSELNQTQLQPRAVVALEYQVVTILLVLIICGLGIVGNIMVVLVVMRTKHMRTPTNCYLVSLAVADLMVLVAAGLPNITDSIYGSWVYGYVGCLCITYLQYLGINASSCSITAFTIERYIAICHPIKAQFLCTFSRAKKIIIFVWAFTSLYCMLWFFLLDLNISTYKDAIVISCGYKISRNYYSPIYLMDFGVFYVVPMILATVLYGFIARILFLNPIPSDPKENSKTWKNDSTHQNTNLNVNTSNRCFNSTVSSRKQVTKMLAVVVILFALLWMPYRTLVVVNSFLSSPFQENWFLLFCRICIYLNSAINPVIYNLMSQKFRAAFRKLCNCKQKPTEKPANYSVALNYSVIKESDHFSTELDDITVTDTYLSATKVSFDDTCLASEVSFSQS
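TRHR-expressing cells loaded with fluo-8 calcium dye were read kinetically (ex 480/em 530) during compound addition, then stimulated with an EC20 of TRH (10 nM final). Enhancement of the Gq-mediated intracellular calcium response was scored.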
D1 ag: Allosteric Agonists of the Human D1 Dopamine Receptor: qHTS; D(1A) dopamine receptor (Homo sapiens), P21728; HEK293 T-REx D1 cells, calcium flux, agonist mode; activation, % at 2 µM; 360,000 compounds, 1% hits; AID 504660, 2011; further: 0% is about no effect
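Inducible HEK293 T-REx D1 cells, force-coupled to calcium signalling, were plated at 4000 cells/well with tetracycline and held overnight at 30 C. After no-wash calcium dye loading, compound-evoked calcium rise over 180 s flagged agonists.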
D1 potentiator: Potentiators of Human D1 Dopamine Receptor: qHTS | potentiation, % at 10 µM | 360,000 compounds, 0.036% hits | HEK293 TREx D1 cells, calcium flux, dopamine EC20 potentiation; in the data active means potentiation above about 30%; further: 0% is about no effect
D1 antagonist: Antagonist of Human D 1 Dopamine Receptor: qHTS | D(1A) dopamine receptor (Homo sapiens), P21728 | HEK293 TREx D1 cells, calcium flux, dopamine EC80; stronger effect = lower value | activity change, negative = inhibition, % at 10 µM | 360,000 compounds, 3.2% hits | AID 504652, 2011; in the data active means activity change below about -30%; further: on the % scale 0 is the no-effect control and ±100 the full control effect
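HEK293 T-REx cells expressing inducible, force-coupled D1 receptor; no-wash Ca dye, 30–90 min RT. Cmpd → 180 s read at 1 Hz → EC80 DA → 180 s read.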
TRHR ag: qHTS for Small Molecule Agonists and Allosteric Enhancers of Human TRH Receptor: Primary Screen for Agonists; Thyrotropin-releasing hormone receptor (Homo sapiens), P34981; TRHR cells, calcium flux fluo-8, FDSS agonist mode; activation, % at 2 µM; 360,000 compounds, 0.18% hits; AID 493084, 2011; further: 0% is about no effect
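TRHR-expressing cells loaded with fluo-8 calcium dye; 23 nL library compound pin-transferred, kinetic FDSS fluorescence (Ex 480/Em 530) recorded about 180 s for agonist-induced calcium release, before a 10 nM TRH EC20 addition for potentiator mode.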
* = called active by the depositor; ! = not confirmed by another sample. Hits are enriched below; roughly 4.6% of the tested compounds scored in any of these assays. Unless noted, no stated cut-off is given here; in the data, active means activation above about 30%; inactive means the rest.

SMILES	TRHR enhancer	D1 ag	D1 potentiator	D1 antagonist	TRHR ag
COc1ccc(Nc2sc(C(=O)c3ccccc3)c(N)c2C(=O)Nc2cc(C)ccc2C)c(OC)c1	-5	47*	1	-19	2
COc1ccc(NC(=O)Cn2cc(C(=O)c3ccc(C)c(C)c3)c(=O)c3cc(OC)ccc32)cc1	5	3	-1	3	1
CCSc1nnc(NC(=O)c2cccc(S(=O)(=O)N(C)c3ccc(C)cc3)c2)s1	-3	3	-7	-54*	0
O=C(COc1ccccc1C(=O)NCc1ccccc1)Nc1ccccc1	-2	4	-3	-35*	0
CCOc1ccc(OCc2cccc(C(=O)N3CCCCCC3)c2)cc1	-5	10	-6	-21	0
O=C(O)Cc1sc(Nc2ccccc2)nc1-c1ccccc1	3	-1	-2	-2	0
O=C(c1ccc2c(c1)OCO2)C1CCCN(Cc2cc(F)ccc2-n2cccn2)C1 (stereo not given)	-2	1	-10	-36*	-1
CN(C)CCNC(=O)c1ccc(-n2c(-c3ccccc3)cc3c2CCCC3)cc1	4	2	-1	-6	1
COc1ccccc1Cn1c(/C=C/c2ccccc2)nc2ccccc21	2	10	-5	-31*	1
COc1cc(OC)c(-c2nc3cnccc3n2C)cc1OC	18	1	3	-7	0
COc1ccc(C2NCCc3c2[nH]c2ccccc32)cc1COc1ccc(F)cc1 (stereo not given)	7	77*	0	4	0
COCCOC(=O)c1c(NC(=O)CNCc2ccco2)sc(C(N)=O)c1C	-4	4	-5	-35*	1
CCCn1c(NC(=O)c2cccc(C)c2C)nc2ccccc21	4	2	-5	-49*	0
CC(C)c1cc(N2CCN(C(=O)c3ccco3)CC2)n2c(nc3ccccc32)c1C#N	-3	0	-3	-33*	0
COc1ccccc1-c1nnc(SCC(=O)Nc2ccc(N3CCOCC3)cc2)n1C	2	0	5	-36*	-1
COc1ccc(CCNC(=O)CCc2c(C)nc3cc(-c4cccc(F)c4)nn3c2C)cc1OC	6	2	0	-34*	0
COc1ccc(CN2CCN(c3ccc(F)cc3)CC2)c(OC)c1OC	8	17	-7	-21	-1
c1cc2c3c(cccc3c1)NC1(CCCCCC1)N2	19	2	-1	-5	1
Cc1ccc(C(=O)NC(=S)NNC(=O)c2cccc([N+](=O)[O-])c2)cc1	6	50*	0	-3	9
Cc1nn(CCCC(=O)NCCc2ccc(Cl)cc2)c(=O)c2nn(-c3ccccc3)c(C)c12	8	-1	-3	-33*!	0
O=C1/C(=C/c2ccc(N3CCCC3)cc2)NC(=S)N1C1CC1	9	205*	3	-6	91*
Cc1nc(-c2cccc(F)c2)sc1CCNC(=O)Cc1ccc(F)cc1	1	9	-1	3	0
CCOC(=O)c1c(C)oc2nc(C)nc(NCCc3ccc(SC)cc3)c12	12	5	-6	-32*	0
Cc1csc2nc(-c3ccc(NS(=O)(=O)c4cc(F)ccc4F)cc3)cn12	-4	1	0	4	0
CCN(CCNC(=O)C1CCN(S(=O)(=O)c2cccc3cccnc23)CC1)c1ccccc1	37*	3	-3	-6	-2
SMILES	TRHR enhancer	D1 ag	D1 potentiator	D1 antagonist	TRHR ag
CC(C)OP(=O)(c1ccc(N(C)C)cc1)C(Nc1ccccc1)c1ccccc1 (stereo not given)	-3	-1	-17	-40*	0
CC(=O)c1ccc(N2CCN(c3ncnc4c3cnn4-c3cc(Cl)ccc3C)CC2)cc1	7	1	1	-2	0
CCN(c1cccc(C)c1)S(=O)(=O)c1nnc(NC(=O)c2ccccc2Cl)s1	-3	10	9	1	1
Cc1ccc(NC(=S)N/N=C2/CCCCc3ccccc32)cc1	-3	1	-1	-6	0
CCOc1ccc(Cn2c(CNS(=O)(=O)c3ccc(C(C)(C)C)cc3)nc3cccnc32)cc1	1	3	4	2	0
CC(=O)Nc1ccc(Sc2ccccc2C(=O)Nc2ccc(F)cc2)cn1	1	46*	2	-8	4
CC(=O)c1ccc(-c2csc3ncnc(Sc4nnnn4C)c23)cc1	3	9	6	-4	0
CC(C)Oc1ccc(C(=O)Nc2ccc(S(=O)(=O)N3CCN(C)CC3)cc2)cc1	0	4	-21	-53*	2
COc1ccc(NC(=O)C2CCN(S(=O)(=O)c3ccc4c(c3)CCCC(=O)N4)CC2)cc1OC	-8	2	-5	-21	0
CC(C)CCOP(=O)(c1ccc(N(C)C)cc1)C(Nc1ccccc1)c1ccc(N(C)C)cc1 (stereo not given)	0	0	2	12	-1
O=C(Nc1ccc2nc(SCC(=O)N3CCOCC3)sc2c1)c1ccccc1Cl	-7	0	-1	-5	0
CCc1cccc(NC(=O)Cn2nc(-c3ccc(OC)cc3)ccc2=O)c1	-4	3	0	-2	0
COc1ccc(-c2nc(SCC(=O)Nc3ccccc3)c(-c3ccc(F)cc3)[nH]2)cc1OC	7	0	-5	-47*	2
COc1cccc(NS(=O)(=O)c2ccc3[nH]cc(C(=O)NC(C)c4ccccc4)c(=O)c3c2)c1 (stereo not given)	2	5	1	10	1
COc1ccc(NC(=O)CO/N=C2\CCCc3nonc32)cc1	7	4	7	-5	0
Cc1cc(C)nc(N/N=C/C2=C(N3CCOCC3)C(=C/c3ccccc3)/CC2)n1	-2	0	-12	-45*	-1
Cc1cc(/C=C2/C(=N)N3C(=NC2=O)SN=C3S(C)(=O)=O)c(C)n1-c1ccccc1F	-1	4	-9	-21	-2
Cc1ccc(C)c(N2CCN(C3(c4ccccc4)C(=O)c4ccccc4C3=O)CC2)c1	4	3	-2	-3	1
COc1cccc(C(=O)C2CCCN(C(=O)CCc3scnc3C)C2)c1 (stereo not given)	-10	4	-3	-13	1
COc1ccc(CCNC(=O)CCc2c(C)c3cc4c(C)coc4c(C)c3oc2=O)cc1OC	2	4	0	-3	-2
COc1ccc(CCNC(=O)Cc2c(C)c3c(cc(C)c4c(C)c(C)oc43)oc2=O)cc1	-3	0	0	-7	0
CCOC(=O)Cn1cc(/C=C(/C#N)C(=O)NC(C)C)c2ccccc21	-4	0	-9	-33*	-1
